# Data as given in PMC7862700, “An all-to-all approach to the identification of sequence-specific readers for epigenetic DNA modifications on cytosine”.
# Assays:
# Assay in all cases: DAPPL (digital affinity profiling via proximity ligation, sequencing); 10 mM Tris-HCl pH 7.5, 50 mM NaCl, 1 mM DTT, 4% glycerol, room temperature, 30 min; GST-TFs on glutathione beads, 16-mer random dsDNA library, 0.1% formaldehyde crosslink after washing; high values mean tight binding
# [1] = molecular target: T1, FLI1 (Homo sapiens, UniProt Q01543 1-452); details: protein: recombinant; tags: N-terminal GST; dsDNA, one strand shown
# T1 sequence: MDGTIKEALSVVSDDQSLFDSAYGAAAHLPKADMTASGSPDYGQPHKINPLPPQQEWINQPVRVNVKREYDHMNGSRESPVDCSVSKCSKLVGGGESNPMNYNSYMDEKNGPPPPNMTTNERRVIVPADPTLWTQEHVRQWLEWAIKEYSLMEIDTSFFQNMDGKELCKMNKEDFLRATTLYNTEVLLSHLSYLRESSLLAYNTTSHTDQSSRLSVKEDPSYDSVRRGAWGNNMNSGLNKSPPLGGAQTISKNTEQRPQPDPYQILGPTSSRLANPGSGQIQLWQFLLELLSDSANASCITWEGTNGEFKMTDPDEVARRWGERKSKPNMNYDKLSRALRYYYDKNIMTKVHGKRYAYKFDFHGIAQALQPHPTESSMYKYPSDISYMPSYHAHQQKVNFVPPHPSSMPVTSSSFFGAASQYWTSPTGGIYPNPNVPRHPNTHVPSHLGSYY
# Procedure, shortened: (§1)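 Beads coated with glutathione captured GST-fused human transcription factors that had been expressed in yeast, and the factors were then given DNA barcodes and pooled with a tag-only sample. The pools were incubated with 200 nmole of a random double-stranded 16-mer DNA library in Tris/NaCl/DTT/glycerol buffer for 30 min at room temperature, washed, crosslinked with 0.1% formaldehyde and proximity-ligated with BsaI/T4 ligase at 37 °C for 1 h. PCR amplification and Illumina NextSeq500 sequencing came last. Binding signal is each hexamer's read frequency for a factor divided by its frequency for the tag-only sample.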
# [2] = molecular target: T2, ELK1 (Homo sapiens, UniProt P19419 1-428); details: protein: recombinant; tags: N-terminal GST; dsDNA, one strand shown
# T2 sequence: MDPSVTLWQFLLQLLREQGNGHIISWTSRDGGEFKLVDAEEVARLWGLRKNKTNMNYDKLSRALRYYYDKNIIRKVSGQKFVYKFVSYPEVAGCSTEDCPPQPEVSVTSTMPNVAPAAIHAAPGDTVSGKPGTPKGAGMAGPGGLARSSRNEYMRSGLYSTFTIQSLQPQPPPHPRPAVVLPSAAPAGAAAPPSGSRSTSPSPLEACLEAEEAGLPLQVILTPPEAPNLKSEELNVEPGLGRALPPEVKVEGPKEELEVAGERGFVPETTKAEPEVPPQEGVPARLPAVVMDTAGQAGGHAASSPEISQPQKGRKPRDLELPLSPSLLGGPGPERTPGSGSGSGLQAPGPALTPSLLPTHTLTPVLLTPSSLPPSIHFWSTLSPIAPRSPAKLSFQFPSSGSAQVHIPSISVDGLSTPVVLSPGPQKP
# Procedure, shortened: as §1
# [3] = molecular target: T3, GABPA (Homo sapiens, UniProt Q06546 1-454); details: protein: recombinant; tags: N-terminal GST; dsDNA, one strand shown
# T3 sequence: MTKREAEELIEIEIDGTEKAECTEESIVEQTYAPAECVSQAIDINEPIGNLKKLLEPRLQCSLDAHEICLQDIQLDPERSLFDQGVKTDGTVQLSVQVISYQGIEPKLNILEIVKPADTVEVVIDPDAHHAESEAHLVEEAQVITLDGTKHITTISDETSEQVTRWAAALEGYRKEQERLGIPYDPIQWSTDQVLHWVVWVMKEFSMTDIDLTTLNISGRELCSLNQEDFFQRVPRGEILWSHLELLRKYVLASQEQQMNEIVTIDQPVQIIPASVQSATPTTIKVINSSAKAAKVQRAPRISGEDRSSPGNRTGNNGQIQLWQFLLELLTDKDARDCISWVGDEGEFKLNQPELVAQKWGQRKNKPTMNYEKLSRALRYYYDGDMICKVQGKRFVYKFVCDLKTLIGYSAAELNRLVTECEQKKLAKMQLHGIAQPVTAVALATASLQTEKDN
# Procedure, shortened: as §1
# [4] = molecular target: T4, ERG (Homo sapiens, UniProt P11308 1-479); details: protein: recombinant; tags: N-terminal GST; dsDNA, one strand shown
# T4 sequence: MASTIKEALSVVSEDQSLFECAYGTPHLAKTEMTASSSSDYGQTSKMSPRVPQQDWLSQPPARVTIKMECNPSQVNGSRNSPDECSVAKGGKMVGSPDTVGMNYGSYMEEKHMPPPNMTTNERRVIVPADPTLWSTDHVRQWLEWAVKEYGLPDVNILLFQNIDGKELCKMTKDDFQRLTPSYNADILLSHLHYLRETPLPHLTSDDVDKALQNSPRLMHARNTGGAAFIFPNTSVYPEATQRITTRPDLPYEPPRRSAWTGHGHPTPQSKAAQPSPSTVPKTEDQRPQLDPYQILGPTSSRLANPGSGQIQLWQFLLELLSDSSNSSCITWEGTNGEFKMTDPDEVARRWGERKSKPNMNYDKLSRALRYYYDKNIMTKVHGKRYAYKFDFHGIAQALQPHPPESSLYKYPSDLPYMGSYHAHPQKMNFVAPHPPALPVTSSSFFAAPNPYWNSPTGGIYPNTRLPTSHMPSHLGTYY
# Procedure, shortened: as §1
# [5] = molecular target: ELF1 (Homo sapiens, UniProt P32519 1-619); details: protein: recombinant; tags: N-terminal GST; dsDNA, one strand shown
# Procedure, shortened: as §1
# [6] = molecular target: T5, EHF (Homo sapiens, UniProt Q9NZC4 1-300); details: protein: recombinant; tags: N-terminal GST; dsDNA, one strand shown
# T5 sequence: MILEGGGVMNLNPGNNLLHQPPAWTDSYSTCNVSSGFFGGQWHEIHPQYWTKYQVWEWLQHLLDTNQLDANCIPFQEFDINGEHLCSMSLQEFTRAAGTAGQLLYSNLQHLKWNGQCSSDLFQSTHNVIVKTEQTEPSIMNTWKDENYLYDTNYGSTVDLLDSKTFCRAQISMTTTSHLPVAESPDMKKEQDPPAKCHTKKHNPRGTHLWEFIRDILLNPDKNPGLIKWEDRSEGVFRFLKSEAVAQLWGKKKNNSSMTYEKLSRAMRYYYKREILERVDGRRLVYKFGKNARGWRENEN
# Procedure, shortened: as §1
# [7] = molecular target: SPI1 (Homo sapiens, UniProt P17947 1-270); details: protein: recombinant; tags: N-terminal GST; dsDNA, one strand shown
# Procedure, shortened: as §1
# [8] = molecular target: SPIB (Homo sapiens, UniProt Q01892 1-262); details: protein: recombinant; tags: N-terminal GST; dsDNA, one strand shown
# Procedure, shortened: as §1
# [9] = molecular target: T6, ELK3 (Homo sapiens, UniProt P41970 1-407); details: protein: recombinant; tags: N-terminal GST; dsDNA, one strand shown
# T6 sequence: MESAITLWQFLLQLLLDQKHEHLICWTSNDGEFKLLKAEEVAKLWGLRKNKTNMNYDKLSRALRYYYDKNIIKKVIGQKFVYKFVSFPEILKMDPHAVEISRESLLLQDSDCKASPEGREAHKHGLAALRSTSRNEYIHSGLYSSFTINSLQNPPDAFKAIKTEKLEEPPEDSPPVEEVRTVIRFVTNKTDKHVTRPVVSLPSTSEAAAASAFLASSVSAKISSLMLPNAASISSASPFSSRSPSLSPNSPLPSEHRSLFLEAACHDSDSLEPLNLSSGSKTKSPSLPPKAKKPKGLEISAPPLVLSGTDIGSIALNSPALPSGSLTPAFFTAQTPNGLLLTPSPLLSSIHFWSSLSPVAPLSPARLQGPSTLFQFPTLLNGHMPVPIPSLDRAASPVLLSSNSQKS
# Procedure, shortened: as §1
# [10] = molecular target: T7, FEV (Homo sapiens, UniProt Q99581 1-238); details: protein: recombinant; tags: N-terminal GST; dsDNA, one strand shown
# T7 sequence: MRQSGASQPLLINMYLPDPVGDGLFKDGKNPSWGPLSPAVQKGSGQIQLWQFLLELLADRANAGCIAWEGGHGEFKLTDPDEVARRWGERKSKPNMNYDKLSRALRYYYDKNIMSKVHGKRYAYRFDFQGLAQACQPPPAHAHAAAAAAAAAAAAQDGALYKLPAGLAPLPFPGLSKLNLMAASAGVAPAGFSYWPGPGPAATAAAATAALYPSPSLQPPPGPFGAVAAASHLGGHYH
# Procedure, shortened: as §1
# [11] = molecular target: ETV5 (Homo sapiens, UniProt P41161 1-510); details: protein: recombinant; tags: N-terminal GST; dsDNA, one strand shown
# Procedure, shortened: as §1
# [12] = molecular target: HSF1 (Homo sapiens, UniProt Q00613 1-529); details: protein: recombinant; tags: N-terminal GST; chain copies: 3; dsDNA, one strand shown
# Procedure, shortened: as §1
# [13] = molecular target: T8, SPIC (Homo sapiens, UniProt Q8N5J4 1-248); details: protein: recombinant; tags: N-terminal GST; dsDNA, one strand shown
# T8 sequence: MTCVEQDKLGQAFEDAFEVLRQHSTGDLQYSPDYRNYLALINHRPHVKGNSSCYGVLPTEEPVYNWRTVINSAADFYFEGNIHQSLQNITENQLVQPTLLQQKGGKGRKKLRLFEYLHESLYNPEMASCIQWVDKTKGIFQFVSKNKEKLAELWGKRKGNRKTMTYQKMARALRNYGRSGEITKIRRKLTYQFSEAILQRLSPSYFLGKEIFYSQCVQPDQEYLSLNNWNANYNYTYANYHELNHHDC
# Procedure, shortened: as §1
# [14] = molecular target: ELF4 (Homo sapiens, UniProt Q99607 1-663); details: protein: recombinant; tags: N-terminal GST; dsDNA, one strand shown
# Procedure, shortened: as §1
# [15] = molecular target: T9, ELK4 (Homo sapiens, UniProt P28324-2 1-405); details: protein: recombinant; tags: N-terminal GST; dsDNA, one strand shown
# T9 sequence: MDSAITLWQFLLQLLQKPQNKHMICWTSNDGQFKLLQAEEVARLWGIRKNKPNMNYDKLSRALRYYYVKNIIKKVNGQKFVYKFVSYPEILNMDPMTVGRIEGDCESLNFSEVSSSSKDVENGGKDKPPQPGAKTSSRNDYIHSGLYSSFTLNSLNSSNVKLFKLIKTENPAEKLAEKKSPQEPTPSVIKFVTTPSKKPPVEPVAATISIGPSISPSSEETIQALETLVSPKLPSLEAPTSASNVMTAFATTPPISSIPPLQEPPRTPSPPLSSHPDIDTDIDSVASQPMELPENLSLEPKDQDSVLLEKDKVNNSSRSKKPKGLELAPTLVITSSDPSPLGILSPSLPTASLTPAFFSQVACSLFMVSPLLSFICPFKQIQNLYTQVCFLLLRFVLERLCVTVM
# Procedure, shortened: as §1
# [16] = molecular target: T10, ETV2 (Homo sapiens, UniProt O00321 1-342); details: protein: recombinant; tags: N-terminal GST; dsDNA, one strand shown
# T10 sequence: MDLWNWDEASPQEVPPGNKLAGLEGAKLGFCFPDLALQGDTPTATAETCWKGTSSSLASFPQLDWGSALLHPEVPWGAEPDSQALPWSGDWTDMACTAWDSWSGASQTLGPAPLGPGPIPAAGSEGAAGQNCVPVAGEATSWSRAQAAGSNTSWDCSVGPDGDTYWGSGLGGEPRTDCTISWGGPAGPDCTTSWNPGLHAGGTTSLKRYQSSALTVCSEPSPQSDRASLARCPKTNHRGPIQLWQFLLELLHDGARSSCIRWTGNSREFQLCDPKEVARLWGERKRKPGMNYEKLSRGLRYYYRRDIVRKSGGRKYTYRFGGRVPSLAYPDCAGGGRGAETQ
# Procedure, shortened: as §1
# [17] = molecular target: T11, ELF3 (Homo sapiens, UniProt P78545 1-371); details: protein: recombinant; tags: N-terminal GST; dsDNA, one strand shown
# T11 sequence: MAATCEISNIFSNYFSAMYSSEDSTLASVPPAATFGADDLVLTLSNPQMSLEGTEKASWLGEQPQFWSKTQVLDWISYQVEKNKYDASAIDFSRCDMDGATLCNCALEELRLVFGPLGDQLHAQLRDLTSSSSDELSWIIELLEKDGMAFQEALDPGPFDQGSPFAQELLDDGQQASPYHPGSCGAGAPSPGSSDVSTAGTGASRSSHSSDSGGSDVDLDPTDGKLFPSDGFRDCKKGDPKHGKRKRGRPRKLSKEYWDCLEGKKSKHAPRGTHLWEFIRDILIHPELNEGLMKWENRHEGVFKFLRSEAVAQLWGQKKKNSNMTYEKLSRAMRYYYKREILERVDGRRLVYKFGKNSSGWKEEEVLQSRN
# Procedure, shortened: as §1
# [18] = molecular target: CRX (Homo sapiens, UniProt O43186 1-299); details: protein: recombinant; tags: N-terminal GST; dsDNA, one strand shown
# Procedure, shortened: as §1
# [19] = molecular target: ETV1 (Homo sapiens, UniProt P50549 1-477); details: protein: recombinant; tags: N-terminal GST; dsDNA, one strand shown
# Procedure, shortened: as §1
# ELF4, sequence (Q99607 whole entry): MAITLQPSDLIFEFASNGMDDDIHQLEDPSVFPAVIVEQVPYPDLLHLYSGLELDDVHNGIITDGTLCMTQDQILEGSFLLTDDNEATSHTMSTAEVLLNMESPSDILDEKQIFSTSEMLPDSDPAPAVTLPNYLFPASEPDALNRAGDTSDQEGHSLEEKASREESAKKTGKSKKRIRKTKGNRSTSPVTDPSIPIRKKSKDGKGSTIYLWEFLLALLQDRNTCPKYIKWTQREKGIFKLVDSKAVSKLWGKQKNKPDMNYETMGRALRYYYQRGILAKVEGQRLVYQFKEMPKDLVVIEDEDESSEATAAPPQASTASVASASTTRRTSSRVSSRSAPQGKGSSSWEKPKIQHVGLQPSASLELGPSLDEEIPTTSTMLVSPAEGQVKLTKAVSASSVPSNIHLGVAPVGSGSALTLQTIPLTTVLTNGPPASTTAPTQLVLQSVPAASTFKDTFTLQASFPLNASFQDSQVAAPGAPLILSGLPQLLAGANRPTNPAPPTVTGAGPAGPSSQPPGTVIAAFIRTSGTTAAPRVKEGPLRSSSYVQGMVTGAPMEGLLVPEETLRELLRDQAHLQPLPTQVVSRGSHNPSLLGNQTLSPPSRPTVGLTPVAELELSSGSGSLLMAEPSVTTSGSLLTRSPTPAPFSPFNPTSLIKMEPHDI
# ETV5, sequence (P41161 whole entry): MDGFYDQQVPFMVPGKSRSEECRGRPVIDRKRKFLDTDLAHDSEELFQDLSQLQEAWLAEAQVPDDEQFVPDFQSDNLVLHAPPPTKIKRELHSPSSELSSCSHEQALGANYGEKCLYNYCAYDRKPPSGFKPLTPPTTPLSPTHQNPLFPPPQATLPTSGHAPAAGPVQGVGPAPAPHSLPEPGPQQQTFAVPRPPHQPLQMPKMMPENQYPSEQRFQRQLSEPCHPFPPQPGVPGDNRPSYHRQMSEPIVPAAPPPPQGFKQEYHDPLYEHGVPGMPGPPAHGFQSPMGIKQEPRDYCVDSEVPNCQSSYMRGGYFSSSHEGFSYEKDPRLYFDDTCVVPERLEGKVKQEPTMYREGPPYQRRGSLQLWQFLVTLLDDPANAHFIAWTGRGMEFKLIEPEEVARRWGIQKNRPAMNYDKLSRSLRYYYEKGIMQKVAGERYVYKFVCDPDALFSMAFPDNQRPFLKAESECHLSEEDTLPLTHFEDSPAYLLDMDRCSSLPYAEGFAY
# ETV1, sequence (P50549 whole entry): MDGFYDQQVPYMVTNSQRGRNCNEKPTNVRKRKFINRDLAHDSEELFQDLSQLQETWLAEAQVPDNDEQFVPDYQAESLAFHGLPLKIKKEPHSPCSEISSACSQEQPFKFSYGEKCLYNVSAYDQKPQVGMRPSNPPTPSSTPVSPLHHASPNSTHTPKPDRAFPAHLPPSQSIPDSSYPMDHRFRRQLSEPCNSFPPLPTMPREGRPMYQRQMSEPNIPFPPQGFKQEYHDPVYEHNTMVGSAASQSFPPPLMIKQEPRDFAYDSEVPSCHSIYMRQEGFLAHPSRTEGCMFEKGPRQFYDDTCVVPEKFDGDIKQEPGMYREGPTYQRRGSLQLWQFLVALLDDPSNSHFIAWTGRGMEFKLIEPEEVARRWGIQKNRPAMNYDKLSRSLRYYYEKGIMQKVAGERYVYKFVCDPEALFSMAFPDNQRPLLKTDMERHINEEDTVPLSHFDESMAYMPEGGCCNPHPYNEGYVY
# CRX, sequence (O43186 whole entry): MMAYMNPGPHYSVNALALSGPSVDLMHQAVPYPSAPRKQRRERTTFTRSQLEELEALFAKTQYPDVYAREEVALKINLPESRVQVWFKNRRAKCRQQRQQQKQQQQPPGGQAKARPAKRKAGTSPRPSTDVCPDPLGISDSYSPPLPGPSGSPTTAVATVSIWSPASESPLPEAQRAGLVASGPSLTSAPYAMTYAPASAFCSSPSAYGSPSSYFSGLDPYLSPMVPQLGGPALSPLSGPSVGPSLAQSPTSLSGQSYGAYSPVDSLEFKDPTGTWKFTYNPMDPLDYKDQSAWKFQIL
# SPIB, sequence (Q01892 whole entry): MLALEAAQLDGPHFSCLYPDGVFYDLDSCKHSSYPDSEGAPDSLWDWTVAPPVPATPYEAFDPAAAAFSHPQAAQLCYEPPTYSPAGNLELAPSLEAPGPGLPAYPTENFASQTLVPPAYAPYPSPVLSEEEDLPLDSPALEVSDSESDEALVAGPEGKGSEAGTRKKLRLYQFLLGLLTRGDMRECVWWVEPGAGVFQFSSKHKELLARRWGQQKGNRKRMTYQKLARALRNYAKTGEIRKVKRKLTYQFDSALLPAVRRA
# HSF1, sequence (Q00613 whole entry): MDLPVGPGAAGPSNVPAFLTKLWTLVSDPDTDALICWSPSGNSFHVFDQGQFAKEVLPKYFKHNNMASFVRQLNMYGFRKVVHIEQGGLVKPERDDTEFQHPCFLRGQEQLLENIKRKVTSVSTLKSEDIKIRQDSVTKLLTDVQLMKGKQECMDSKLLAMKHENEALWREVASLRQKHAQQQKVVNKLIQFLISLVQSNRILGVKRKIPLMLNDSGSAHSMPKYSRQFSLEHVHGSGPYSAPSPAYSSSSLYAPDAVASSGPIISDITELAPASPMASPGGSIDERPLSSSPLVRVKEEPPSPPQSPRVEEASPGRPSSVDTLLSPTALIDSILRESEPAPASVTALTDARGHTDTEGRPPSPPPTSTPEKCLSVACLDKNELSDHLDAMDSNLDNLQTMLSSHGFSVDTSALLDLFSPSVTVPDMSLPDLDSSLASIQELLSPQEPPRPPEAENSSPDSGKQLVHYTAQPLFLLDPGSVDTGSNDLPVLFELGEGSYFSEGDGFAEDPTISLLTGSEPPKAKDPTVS
# ELF1, sequence (P32519 whole entry): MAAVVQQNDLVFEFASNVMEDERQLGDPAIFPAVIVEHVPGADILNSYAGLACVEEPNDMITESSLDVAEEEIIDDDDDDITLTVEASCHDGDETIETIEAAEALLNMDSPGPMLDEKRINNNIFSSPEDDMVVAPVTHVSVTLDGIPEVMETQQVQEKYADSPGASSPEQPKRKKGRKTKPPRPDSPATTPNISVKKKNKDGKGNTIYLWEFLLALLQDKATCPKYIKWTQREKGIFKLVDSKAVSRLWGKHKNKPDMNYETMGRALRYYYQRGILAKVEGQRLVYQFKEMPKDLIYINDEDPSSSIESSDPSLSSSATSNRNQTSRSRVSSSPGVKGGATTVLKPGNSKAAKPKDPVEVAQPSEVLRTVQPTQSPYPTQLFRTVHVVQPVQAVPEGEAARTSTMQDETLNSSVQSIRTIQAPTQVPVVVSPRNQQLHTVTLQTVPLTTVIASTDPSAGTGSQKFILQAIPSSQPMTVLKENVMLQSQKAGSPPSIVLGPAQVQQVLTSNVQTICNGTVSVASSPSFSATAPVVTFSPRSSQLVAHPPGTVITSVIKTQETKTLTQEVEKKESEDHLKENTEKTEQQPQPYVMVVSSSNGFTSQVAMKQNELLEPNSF
sequence,measurement,setting,value
ACCTCT,binding signal,[1],"1.32 fold enrichment (6-mer frequency, TF over GST control)"
same,binding signal,[2],"1.37 fold enrichment (6-mer frequency, TF over GST control)"
same,binding signal,[3],"1.41 fold enrichment (6-mer frequency, TF over GST control)"
same,binding signal,[4],"1.41 fold enrichment (6-mer frequency, TF over GST control)"
same,binding signal,[5],"1.47 fold enrichment (6-mer frequency, TF over GST control)"
same,binding signal,[6],"1.37 fold enrichment (6-mer frequency, TF over GST control)"
same,binding signal,[7],"1.29 fold enrichment (6-mer frequency, TF over GST control)"
same,binding signal,[8],"1.24 fold enrichment (6-mer frequency, TF over GST control)"
same,binding signal,[9],"1.36 fold enrichment (6-mer frequency, TF over GST control)"
same,binding signal,[10],"1.3 fold enrichment (6-mer frequency, TF over GST control)"
same,binding signal,[11],"1.31 fold enrichment (6-mer frequency, TF over GST control)"
same,binding signal,[12],"1.18 fold enrichment (6-mer frequency, TF over GST control)"
same,binding signal,[13],"1.47 fold enrichment (6-mer frequency, TF over GST control)"
same,binding signal,[14],"1.33 fold enrichment (6-mer frequency, TF over GST control)"
same,binding signal,[15],"1.29 fold enrichment (6-mer frequency, TF over GST control)"
same,binding signal,[16],"1.35 fold enrichment (6-mer frequency, TF over GST control)"
same,binding signal,[17],"1.51 fold enrichment (6-mer frequency, TF over GST control)"
same,binding signal,[18],"1.19 fold enrichment (6-mer frequency, TF over GST control)"
same,binding signal,[19],"1.3 fold enrichment (6-mer frequency, TF over GST control)"
